Experimental data reported in PubChem BioAssay.
Active and inactive are the calls of the source. Unless noted, the rule behind the calls is not given here.

Tests used:
[1] = compound effects on lung adenocarcinoma cell viability – A549, calcein-AM fluorescence, 48 h, basal, profiling panel (AID 1162); settings: higher = more signal; note: test concentration not given here
[2] = compound effects on differentiated 3T3-L1 adipocyte viability – cell-based, 3T3-L1 adipocytes, calcein-AM fluorescence, 48 h, basal, profiling panel (AID 1163); settings: 3T3-L1 adipocytes viability, higher = more signal; note: test concentration not given here
[3] = compound effects on hepatocellular carcinoma cell viability – HepG2, calcein-AM fluorescence, 48 h, basal, profiling panel (AID 1164); settings: higher = more signal; note: test concentration not given here
[4] = compound effects on multiple myeloma cell viability – MM1S, calcein-AM fluorescence, 48 h, basal, profiling panel (AID 1165); settings: higher = more signal;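 note: viability of MM1S multiple myeloma cells under basal unstimulated conditions; test concentration not given here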
[5] = calcein-AM signal in unstimulated myeloma cells – cell-based, calcein-AM fluorescence, 48 h, PK04 Diversity Set, profiling panel (AID 1166); settings: RPMI8226 myeloma viability, higher = more signal;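 note: cells grown under basal conditions without added stimulus; test concentration not given here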
[6] = JC-1 mitochondrial signal, unstimulated HepG2 cells – cell-based, JC-1 fluorescence, 24 h, 100 nL compound, profiling panel (AID 1167); settings: HepG2 mitochondrial potential, higher = more signal; note: test concentration not given here
[7] = JC-1 mitochondrial signal, unstimulated adipocytes – cell-based, JC-1 fluorescence, 3T3-L1 adipocytes, 24 h, 100 nL compound, profiling panel (AID 1168); settings: JC-1 mitochondrial fluorescence, higher = more signal, called active from +8 up or from −8 down; note: test concentration not given here
[8] = JC-1 mitochondrial signal, unstimulated myeloma cells – cell-based, JC-1 fluorescence, RPMI8226, 24 h, 100 nL compound, profiling panel (AID 1169); settings: JC-1 mitochondrial potential fluorescence, higher = more signal; note: test concentration not given here
[9] = JC-1 mitochondrial signal, unstimulated MM1S myeloma – cell-based, JC-1 fluorescence, 24 h, 100 nL compound, profiling panel (AID 1170); settings: MM1S mitochondrial potential, higher = more signal; note: test concentration not given here
[10] = resazurin metabolic signal in A549 cells – cell-based, resazurin fluorescence, 24 h, PK04 Diversity Set, profiling panel (AID 1171); settings: A549 viability, higher = more signal, called active from +8 up or from −8 down; note: test concentration not given here
[11] = resazurin metabolic signal in HepG2 cells – cell-based, resazurin fluorescence, 24 h, PK04 Diversity Set, profiling panel (AID 1172); settings: HepG2 viability, higher = more signal; note: test concentration not given here
[12] = budding yeast growth changes without added modifier – OD600, strain BY4716, 24 h, basal condition, primary screen (AID 1173); settings: S. cerevisiae BY4716 growth, OD600, 24 h; higher = more signal, called active from +8 up or from −8 down
[13] = viability profiling in MM1S myeloma cells – cell-based, resazurin fluorescence, basal, 24 h, PK04 Diversity Set, profiling panel (AID 1174); settings: higher = more signal, called active from +8 up or from −8 down; note: test concentration not given here
[14] = molecular target: Dihydroorotate dehydrogenase (quinone), mitochondrial (Plasmodium falciparum (isolate 3D7)) (UniProt Q08210); experiment: inhibition of P. falciparum DHODH – biochemical, C-terminal His tag, absorbance 600 nm, primary screen (AID 1175); settings: PfDHODH enzyme, DCIP absorbance 600 nm; higher = more signal, called active from +8 up or from −8 down;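 note: recombinant parasite enzyme with a five histidine tag at its C terminus; test concentration not given here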
Sequence of Dihydroorotate dehydrogenase (quinone), mitochondrial (Plasmodium falciparum (isolate 3D7)) (Q08210 whole entry, looked up): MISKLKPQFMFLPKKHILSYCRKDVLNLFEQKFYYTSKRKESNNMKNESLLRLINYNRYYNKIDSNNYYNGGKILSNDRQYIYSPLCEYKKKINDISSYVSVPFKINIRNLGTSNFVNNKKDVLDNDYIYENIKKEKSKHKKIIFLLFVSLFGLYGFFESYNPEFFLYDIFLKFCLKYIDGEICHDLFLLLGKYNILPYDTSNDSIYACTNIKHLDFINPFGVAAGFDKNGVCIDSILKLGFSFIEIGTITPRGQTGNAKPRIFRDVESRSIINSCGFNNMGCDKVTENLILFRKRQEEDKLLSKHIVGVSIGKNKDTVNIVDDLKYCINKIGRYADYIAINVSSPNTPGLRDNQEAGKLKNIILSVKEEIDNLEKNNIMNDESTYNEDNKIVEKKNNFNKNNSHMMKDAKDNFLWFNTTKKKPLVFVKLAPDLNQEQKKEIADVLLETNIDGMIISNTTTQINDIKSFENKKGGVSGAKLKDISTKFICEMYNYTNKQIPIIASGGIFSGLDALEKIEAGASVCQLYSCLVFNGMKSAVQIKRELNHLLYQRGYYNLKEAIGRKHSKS

[15] = inhibition of PAO1 biofilm formation – strain PAO1, LB-PBS medium, absorbance 600 nm, primary screen (AID 1176); note: test concentration not given here; settings: P. aeruginosa PAO1 growth/biofilm, A600, 12 h; higher = more signal
[16] = growth modulation of vineyard yeast isolate – strain RM11-1a, OD600, basal, 24 h, primary screen (AID 1177);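 note: cultures grown under basal conditions with no added stressor; test concentration not given here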; settings: S. cerevisiae RM11-1a growth, OD600, 24 h; higher = more signal, called active from +8 up or from −8 down
[17] = growth of efflux-deficient E. coli DRC39 – strain DRC39, OD650, 24 h, E. coli filamentation inducers, primary screen (AID 1178);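 note: growth measured as culture turbidity by optical density at 650 nm; test concentration not given here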; settings: E. coli DRC39 acrAB, higher = more signal, called active from +8 up or from −8 down
[18] = growth of efflux-deficient E. coli DRC39 – strain DRC39, OD650, 48 h, E. coli filamentation inducers, primary screen (AID 1179);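 note: screen aims at cell division blockers that make cells filament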; settings: E. coli DRC39 delta-acrAB growth, higher = more signal, called active from +8 up or from −8 down
[19] = viability profiling in RPMI8226 myeloma cells – cell-based, resazurin fluorescence, basal, 24 h, PK04 Diversity Set, profiling panel (AID 1180); settings: higher = more signal;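 note: RPMI8826 multiple myeloma cell line at 5000 cells per well; test concentration not given here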
[20] = molecular target: E3 ubiquitin-protein ligase XIAP (Homo sapiens) (UniProt P98170); experiment: small molecules binding XIAP protein – biophysical, small-molecule microarray, fluorescence 635 nm, primary screen (AID 1181); settings: higher = more signal;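 note: score merges 667 nm emission and signal to noise over triplicate slides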
Sequence of E3 ubiquitin-protein ligase XIAP (Homo sapiens) (P98170 whole entry, looked up): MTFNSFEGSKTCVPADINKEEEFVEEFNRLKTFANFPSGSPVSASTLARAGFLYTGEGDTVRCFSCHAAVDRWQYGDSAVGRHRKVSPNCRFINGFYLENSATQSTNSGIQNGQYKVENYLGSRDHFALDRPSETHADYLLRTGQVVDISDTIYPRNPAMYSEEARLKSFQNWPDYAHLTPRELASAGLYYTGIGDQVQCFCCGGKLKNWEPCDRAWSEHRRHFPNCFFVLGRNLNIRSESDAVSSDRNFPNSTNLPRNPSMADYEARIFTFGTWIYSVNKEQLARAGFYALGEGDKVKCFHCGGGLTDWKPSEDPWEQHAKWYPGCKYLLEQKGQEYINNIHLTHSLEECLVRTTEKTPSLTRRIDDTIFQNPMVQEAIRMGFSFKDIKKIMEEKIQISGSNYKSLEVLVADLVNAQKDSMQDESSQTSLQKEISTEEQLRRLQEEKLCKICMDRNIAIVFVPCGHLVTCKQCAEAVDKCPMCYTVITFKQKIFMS

SMILES	z-score [1]	z-score [2]	z-score [3]	z-score [4]	z-score [5]	z-score [6]	z-score [7]	z-score [8]	z-score [9]	z-score [10]	z-score [11]	z-score [12]	z-score [13]	composite z-score [14]	z-score [15]	z-score [16]	z-score [17]	z-score [18]	z-score [19]	composite z-score [20]
COc1ccccc1CN1C(=O)c2ccccc2[C@](Cc2ccccc2I)(C(=O)O)[C@@H]1c1ccc(CO)cc1	1.14	-1.03	0.235	-0.616	-1.7	-0.199	-0.205 (inactive)	-0.151	-0.177	-0.17 (inactive)	-0.569	-1.49 (inactive)	-0.0504 (inactive)	-0.0436 (inactive)	0.416 (inactive)	0.0183 (inactive)	0.706 (inactive)	0.602 (inactive)	0.437	0.133
C=CC[C@@]1(C(=O)NCCCOC)N=C(c2ccc(OCCCO)cc2)O[C@@H]1c1ccccc1	0.689	0.457	0.83	0.611	0.751	-0.166	1.21 (inactive)	-0.323	0.193	-0.706 (inactive)	-0.843	-1.85 (inactive)	-0.203 (inactive)	-1.65 (inactive)	-0.375 (inactive)	-1.27 (inactive)	-0.12 (inactive)	1.13 (inactive)	-0.1	0.065
COCC(=C=CC[C@H](O)c1ccc(OCCO)cc1)CCO	1.06	0.156	-0.587	-1.28	0.231	-0.255	-0.597 (inactive)	0.854	0.464	1.01 (inactive)	0.996	-0.415 (inactive)	0.654 (inactive)	-1.15 (inactive)	-0.0342 (inactive)	0.137 (inactive)	0.53 (inactive)	0.209 (inactive)	0.854	0.102
COC(=O)[C@@]1(Cc2ccc(OC)cc2)[C@H]2c3cc(C(=O)N4CCCC4)n(CCc4c[nH]c5ccc(O)cc45)c3C[C@H]2CN1C(=O)c1ccccc1	1.06	-0.226	0.8	-0.927	0.305	0.873	-0.793 (inactive)	-0.259	-0.401	0.521 (inactive)	-0.553	0.532 (inactive)	-0.56 (inactive)	-0.402 (inactive)	0.411 (inactive)	0.7 (inactive)	0.23 (inactive)	0.288 (inactive)	-0.377	0.0401
CCOc1cc(C(O)C2C=CC3C(=O)NC(=O)C3N2Nc2ccc(Cl)cc2Cl)ccc1O (stereo not given)	-1.33	-0.337	-0.672	-0.433	-0.236	-1.19	-1.05 (inactive)	-0.76	0.172	-0.873 (inactive)	-1.37	0.203 (inactive)	-2.35 (inactive)	0.0681 (inactive)	1.4 (inactive)	0.358 (inactive)	-0.748 (inactive)	-0.75 (inactive)	-1.68	0.659
CC(C)c1ccc(NN2C(C(O)c3ccc(F)cc3)C=CC3C(=O)N(c4ccccc4)C(=O)C32)cc1 (stereo not given)	0.394	-1.37	0.747	-1.12	-1.46	-1.18	-0.382 (inactive)	0.282	-0.958	-0.12 (inactive)	-0.0361	-2.21 (inactive)	-1.25 (inactive)	0.319 (inactive)	1.36 (inactive)	0.737 (inactive)	-0.159 (inactive)	0.127 (inactive)	-0.895	-0.226
C=CCC(OC(C)=O)[C@@H]1[C@@H](N(Cc2ccc(-c3cccc(C(F)(F)F)c3)o2)C(=O)Cc2ccc(OC)cc2)c2cc(OCCCO)ccc2N1C(=O)c1ccc(-c2ccccc2)cc1 (stereo not given in full)	0.095	0.647	0.926	-0.681	-1.93	3.55	-0.645 (inactive)	0.498	0.504	-1.71 (inactive)	-1.35	-0.0331 (inactive)	-0.0666 (inactive)	0.821 (inactive)	-0.24 (inactive)	0.0869 (inactive)	-0.165 (inactive)	-0.555 (inactive)	-0.197	0.125
